# Source: PubChem BioAssay (Tox21)
# “And” between values parts separate entries of the source, which are not always exact repeats. Equal values may be shown once. Unmarked numbers belong to inactive results. Results filed as inconclusive are left out. Entries that show only a call come without a potency. The source made the active and inactive calls. Unless noted, calls follow the shape of the dose curve; as a rule, active = well fitted curve in the direction sought with a large enough effect in the repeat runs; inconclusive = weak or mixed curves; inactive = no such curve, though single readings can be large; an effect the other way counts as inactive or inconclusive.
# Assays:
# [1] = target: Progesterone receptor (Homo sapiens) (UniProt P06401); test: qHTS assay to identify small molecule antagonists of the progesterone receptor (PR) signaling pathway (AID 1346795; active = well fitted inhibition curve with a large enough effect in the signal ratio in the repeat runs, not every such curve was filed as active; the % refers to the signal ratio; also: potency is read from the fitted curve at half-maximal effect)
# Summary of the method: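 Antagonist mode with agonist R5020 at 1 nM final and 16 hr incubation at 37C. Reporter was beta-lactamase driven by UAS in HEK293T (PR-UAS-bla), 2% charcoal-stripped serum; signal from LiveBLAzer FRET substrate, 2 hr at room temperature.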
# [2] = qHTS assay to identify small molecule antagonists of the TGF-beta/Smad signaling pathway - cell viability counter screen (AID 1346824); also: nearly all actives have a fitted effect of over 50% in size; also: potency is read from the fitted curve at half-maximal effect
# Summary of the method: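 Cytotoxicity counter-screen run in the same wells as the beta-lactamase Smad reporter read: CellTiter-Glo luminescence after 30 min at room temperature. HEK 293T SBE-bla cells had 5 hr compound exposure at 37 C with TGF-beta1 (0.25 ng/mL stock).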
# [3] = qHTS assay to identify small molecule agonists of the TGF-beta/Smad signaling pathway - cell viability counter screen (AID 1346829); also: nearly all actives have a fitted effect of over 45% in size; also: potency is read from the fitted curve at half-maximal effect
# Summary of the method: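 Compound-treated SBE-bla HEK 293T cells (5 hr, 37 C) were assessed for viability with CellTiter-Glo in parallel with the reporter read.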
# [4] = qHTS assay to identify small molecule agonists of the TGF-beta/Smad signaling pathway (AID 1346859; active = well fitted activation curve with a large enough effect in the signal ratio in the repeat runs, not every such curve was filed as active; the % refers to the signal ratio; also: series mostly up to about 77 µM)
# Summary of the method: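 Fluorescence (ex 405 nm; em 460 and 530 nm) was read 2 h after LiveBLAzer FRET substrate at RT. The preceding compound treatment of overnight-plated SBE-bla HEK293T cells lasted 5 h at 37 C.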
# [5] = target: Thyrotropin-releasing hormone receptor (Homo sapiens) (UniProt P34981); test: qHTS assay to identify small molecule antagonists of the thyrotropin-releasing hormone receptor (TRHR) signaling pathway (AID 1346877; active = well fitted inhibition curve with a large enough effect in the repeat runs, not every such curve was filed as active; also: potency is read from the fitted curve at half-maximal effect)
# Summary of the method: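 Intracellular calcium fluorescence, read kinetically every second over 3 min, reports TRH-evoked signalling in HEK293 cells carrying TRHR. Test compounds were added 5 min ahead of a 1 nM TRH challenge.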
# [6] = target: Thyrotropin-releasing hormone receptor (Homo sapiens) (UniProt P34981); test: qHTS assay to identify small molecule agonists of the thyrotropin-releasing hormone receptor (TRHR) signaling pathway (AID 1346891; calls by dose curve; also: series mostly up to about 58 µM)
# Summary of the method: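 Agonist-mode intracellular calcium readout: kinetic fluorescence over 3 min at 1 s intervals after compound addition to TRHR-HEK293 cells (18 h seeded, 2 h dye-loaded at 37 C). Fifteen concentrations, triplicates.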
# [7] = Human pregnane X receptor (PXR) small molecule agonists, qHTS cell viability counter screen (AID 1346977); also: nearly all actives have a fitted effect of over 50% in size; also: potency is read from the fitted curve at half-maximal effect
# Summary of the method: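 Same-well viability read: CellTiter-Fluor added after 23 hr compound exposure, fluorescence measured 1 hr later. Cells were PXR-Luc HepG2 seeded at 2,000/well in 5% charcoal-stripped FBS medium, rested 5 hr before dosing at 37 C.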
# [8] = Caspase-3/7 induction in CHO-K1 cells by small molecules, qHTS cell viability counter screen (AID 1346979); also: nearly all actives have a fitted effect of over 35% in size; also: potency is read from the fitted curve at half-maximal effect
# Summary of the method: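 Cytotoxicity counter screen: CellTiter-Fluor added to compound-treated wild-type CHO-K1 cells at 16 h (37C, 5% CO2), fluorescence measured 1 h later; same wells as caspase-3/7 measurement.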
# [9] = Caspase-3/7 induction in CHO-K1 cells by small molecules, qHTS assay (AID 1346980); also: nearly all actives have a fitted effect of over 15% in size
# Summary of the method: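 Luminescent Caspase-Glo 3/7 read (30min, room temperature) quantified apoptosis induction. Cells were wild-type CHO-K1, treated with compound for 17hr at 37 C and 5% CO2.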
# [10] = Caspase-3/7 induction in HepG2 cells by small molecules, qHTS cell viability counter screen (AID 1346981); also: nearly all actives have a fitted effect of over 30% in size; also: potency is read from the fitted curve at half-maximal effect
# Summary of the method: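 HepG2, WT, 2,000 cells/well; 5 hr pre-incubation 37 C/5% CO2; compound pin-transferred from DMSO; 16 hr exposure; CellTiter-Fluor, 1 hr; fluorescence read.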
# [11] = target: Nuclear receptor subfamily 1 group I member 2 (Homo sapiens) (UniProt O75469); test: Human pregnane X receptor (PXR) small molecule agonists, qHTS assay (AID 1346982); also: nearly all actives have a fitted effect of over 35% in size; also: potency is read from the fitted curve at half-maximal effect
# Summary of the method: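 Luciferase signal from ONE-Glo (30 min, room temperature) measured activation of hPXR-driven CYP3A4 reporter expression in PXR-Luc HepG2 cells treated with compounds for 24 hr at 37 C.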
# [12] = target: Nuclear receptor subfamily 1 group I member 2 (Homo sapiens) (UniProt O75469); test: CYP3A4 induction through human pregnane X receptor (PXR) by small molecules, qHTS assay (AID 1346984); also: nearly all actives have a fitted effect of over 40% in size; also: potency is read from the fitted curve at half-maximal effect
# Summary of the method: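 Luminescence readout: luciferase signal after One-Glo (30 min, room temperature), following 3 h at 37C with 3uM final Luciferin-IPA P450 substrate. Cells were DPX-2 (HepG2, PXR/CYP3A4-luc co-transfected) dosed for 24 h.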
# [13] = target: Cytochrome P450 2D6 (Homo sapiens) (UniProt P10635); test: Cytochrome P450 Family 2 Subfamily D Member 6 (CYP2D6) small molecule antagonists: luciferase reporter qHTS assay (AID 1671196); also: nearly all actives have a fitted effect of over 50% in size; also: potency is read from the fitted curve at half-maximal effect
# Summary of the method: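 Read-out is luminescence from luciferin formed by CYP2D6 turnover of a proluciferin substrate, recorded as relative luminescence units. Reactions ran 1 h at room temperature after NADPH regeneration solution was added.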
# [14] = target: Cytochrome P450 2C19 (Homo sapiens) (UniProt P33261); test: Cytochrome P450 Family 2 Subfamily C Member 19 (CYP2C19) small molecule antagonists: luciferase reporter qHTS assay (AID 1671197); also: nearly all actives have a fitted effect of over 65% in size; also: potency is read from the fitted curve at half-maximal effect
# Summary of the method: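 P450-Glo CYP2C19 screening system; proluciferin substrate; DMSO compound stocks; 10 min RT preincubation; NADPH regeneration, 1 h at 37C; luciferin detection reagent, 20 min RT; luminescence as RLU.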
# [15] = target: Cytochrome P450 2C9 (Homo sapiens) (UniProt P11712); test: Cytochrome P450 Family 2 Subfamily C Member 9 (CYP2C9) small molecule antagonists: luciferase reporter qHTS assay (AID 1671198); also: nearly all actives have a fitted effect of over 50% in size; also: potency is read from the fitted curve at half-maximal effect
# Summary of the method: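 Enzyme-substrate mix preincubated with compound 10 min at room temperature; reaction started with NADPH regeneration solution, 1 h 37C. Luminescent luciferin product read after 20 min detection reagent.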
# [16] = Caspase-3/7 induction in HepG2 cells by small molecules, qHTS assay (AID 1346978); also: nearly all actives have a fitted effect of over 15% in size; also: potency is read from the fitted curve at half-maximal effect
# Summary of the method: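 Caspase-3/7 induction was measured by Caspase-Glo 3/7 luminescence (30 min, room temperature) after a 17 hr compound exposure of wild-type HepG2 cells seeded at 2,000 per well and pre-incubated 5 hr.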
# [17] = target: Nuclear receptor subfamily 1 group I member 2 (Homo sapiens) (UniProt O75469); test: Human pregnane X receptor (PXR) activation by small molecules, qHTS assay (AID 1346985); also: nearly all actives have a fitted effect of over 40% in size
# Summary of the method: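 DPX-2 cells (HepG2 co-transfected with a PXR response element and a CYP3A4-promoter luciferase construct) were seeded at 2,000 per well, rested 5 hr at 37C, then exposed to DMSO-dissolved compounds for 24 hr. Activation was read as luciferase luminescence.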
# [18] = qHTS assay to identify small molecule agonists of the progesterone receptor (PR) signaling pathway - cell viability counter screen (AID 1346799; calls by dose curve; also: nearly all actives have a fitted effect of over 45% in size; also: potency is read from the fitted curve at half-maximal effect)
# Summary of the method: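 Cytotoxicity measured by CellTiter-Glo luminescence (30 min, RT) in the same wells as the PR beta-lactamase agonist read. Those HEK293T cells had 16 h compound treatment at 37 C in 2% charcoal-stripped FBS medium.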
# [19] = target: Nuclear receptor subfamily 1 group I member 2 (Rattus norvegicus) (UniProt Q9R1A7); test: Rat pregnane X receptor (rPXR) activation by small molecules, qHTS assay (AID 1346983); conditions: rPXR luciferase reporter cells, One-Glo luminescence, 24 h; max activation: hits give high values; also: nearly all actives have a fitted effect of over 20% in size
# Summary of the method: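 Luminescent readout (One-Glo luciferase, 30 min room temperature) followed 24 hr compound treatment at 37 C of rPXR cells plated 2,000 per well and preincubated 5hr; qHTS format with compounds delivered in DMSO.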
# [20] = qHTS assay to identify small molecule antagonists of the progesterone receptor (PR) signaling pathway - cell viability counter screen (AID 1346798); also: nearly all actives have a fitted effect of over 50% in size; also: potency is read from the fitted curve at half-maximal effect
# Summary of the method: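 Cytotoxicity read as CellTiter-Glo luminescence (30 min, room temperature) in the same wells as the beta-lactamase readout. HEK293T PR-UAS-bla cells in charcoal-stripped 2% FBS received compound and R5020, then 16 h at 37C, 5% CO2.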
# Sequence of Cytochrome P450 2C9 (Homo sapiens) (P11712 whole entry, looked up): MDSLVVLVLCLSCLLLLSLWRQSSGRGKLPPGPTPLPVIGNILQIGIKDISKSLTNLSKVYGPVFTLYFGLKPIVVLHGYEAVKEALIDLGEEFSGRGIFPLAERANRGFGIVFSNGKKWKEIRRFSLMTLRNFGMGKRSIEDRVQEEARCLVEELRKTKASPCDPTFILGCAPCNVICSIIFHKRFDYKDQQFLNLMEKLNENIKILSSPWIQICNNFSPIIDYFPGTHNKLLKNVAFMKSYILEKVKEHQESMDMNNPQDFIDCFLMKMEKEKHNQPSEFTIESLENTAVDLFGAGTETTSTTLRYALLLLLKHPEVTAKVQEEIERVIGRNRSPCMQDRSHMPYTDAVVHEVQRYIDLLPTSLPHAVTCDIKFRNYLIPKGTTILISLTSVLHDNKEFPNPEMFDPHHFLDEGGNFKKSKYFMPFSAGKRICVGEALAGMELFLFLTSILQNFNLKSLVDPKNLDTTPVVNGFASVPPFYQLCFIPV
# Sequence of Nuclear receptor subfamily 1 group I member 2 (Homo sapiens) (O75469 whole entry, looked up): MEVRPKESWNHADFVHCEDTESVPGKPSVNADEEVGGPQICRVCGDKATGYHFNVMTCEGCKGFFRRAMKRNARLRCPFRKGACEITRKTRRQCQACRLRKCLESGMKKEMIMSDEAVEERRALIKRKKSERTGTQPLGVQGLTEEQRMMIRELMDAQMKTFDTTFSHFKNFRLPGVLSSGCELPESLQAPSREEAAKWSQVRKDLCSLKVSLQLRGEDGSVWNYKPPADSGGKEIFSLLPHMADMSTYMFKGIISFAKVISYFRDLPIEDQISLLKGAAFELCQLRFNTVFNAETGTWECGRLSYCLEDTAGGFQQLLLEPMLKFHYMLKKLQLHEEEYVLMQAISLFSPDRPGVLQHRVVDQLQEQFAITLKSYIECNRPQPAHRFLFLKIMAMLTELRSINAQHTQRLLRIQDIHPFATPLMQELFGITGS
# Sequence of Cytochrome P450 2D6 (Homo sapiens) (P10635 whole entry, looked up): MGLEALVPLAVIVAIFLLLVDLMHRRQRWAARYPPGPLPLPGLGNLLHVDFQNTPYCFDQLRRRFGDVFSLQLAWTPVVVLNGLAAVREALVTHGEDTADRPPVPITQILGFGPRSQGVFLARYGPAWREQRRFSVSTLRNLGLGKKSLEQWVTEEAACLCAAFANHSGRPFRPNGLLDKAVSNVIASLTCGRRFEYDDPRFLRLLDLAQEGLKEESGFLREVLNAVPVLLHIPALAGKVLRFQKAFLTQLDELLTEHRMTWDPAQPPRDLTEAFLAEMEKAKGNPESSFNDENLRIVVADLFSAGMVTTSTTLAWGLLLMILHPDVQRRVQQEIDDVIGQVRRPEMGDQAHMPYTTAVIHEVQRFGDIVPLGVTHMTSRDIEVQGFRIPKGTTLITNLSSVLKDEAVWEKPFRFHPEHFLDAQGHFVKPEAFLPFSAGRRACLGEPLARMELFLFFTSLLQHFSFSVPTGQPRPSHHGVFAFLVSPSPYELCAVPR
# Sequence of Thyrotropin-releasing hormone receptor (Homo sapiens) (P34981 whole entry, looked up): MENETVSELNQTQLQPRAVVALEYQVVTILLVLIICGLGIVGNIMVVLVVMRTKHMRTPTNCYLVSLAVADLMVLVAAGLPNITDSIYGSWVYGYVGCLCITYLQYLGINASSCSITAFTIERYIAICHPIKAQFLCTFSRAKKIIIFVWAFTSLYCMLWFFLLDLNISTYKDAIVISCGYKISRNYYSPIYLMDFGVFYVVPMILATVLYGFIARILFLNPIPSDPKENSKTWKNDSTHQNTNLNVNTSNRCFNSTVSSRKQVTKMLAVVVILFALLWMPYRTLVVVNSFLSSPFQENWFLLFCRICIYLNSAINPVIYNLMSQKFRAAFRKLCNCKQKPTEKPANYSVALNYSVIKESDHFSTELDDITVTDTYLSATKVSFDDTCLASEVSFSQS
# Sequence of Progesterone receptor (Homo sapiens) (P06401 whole entry, looked up): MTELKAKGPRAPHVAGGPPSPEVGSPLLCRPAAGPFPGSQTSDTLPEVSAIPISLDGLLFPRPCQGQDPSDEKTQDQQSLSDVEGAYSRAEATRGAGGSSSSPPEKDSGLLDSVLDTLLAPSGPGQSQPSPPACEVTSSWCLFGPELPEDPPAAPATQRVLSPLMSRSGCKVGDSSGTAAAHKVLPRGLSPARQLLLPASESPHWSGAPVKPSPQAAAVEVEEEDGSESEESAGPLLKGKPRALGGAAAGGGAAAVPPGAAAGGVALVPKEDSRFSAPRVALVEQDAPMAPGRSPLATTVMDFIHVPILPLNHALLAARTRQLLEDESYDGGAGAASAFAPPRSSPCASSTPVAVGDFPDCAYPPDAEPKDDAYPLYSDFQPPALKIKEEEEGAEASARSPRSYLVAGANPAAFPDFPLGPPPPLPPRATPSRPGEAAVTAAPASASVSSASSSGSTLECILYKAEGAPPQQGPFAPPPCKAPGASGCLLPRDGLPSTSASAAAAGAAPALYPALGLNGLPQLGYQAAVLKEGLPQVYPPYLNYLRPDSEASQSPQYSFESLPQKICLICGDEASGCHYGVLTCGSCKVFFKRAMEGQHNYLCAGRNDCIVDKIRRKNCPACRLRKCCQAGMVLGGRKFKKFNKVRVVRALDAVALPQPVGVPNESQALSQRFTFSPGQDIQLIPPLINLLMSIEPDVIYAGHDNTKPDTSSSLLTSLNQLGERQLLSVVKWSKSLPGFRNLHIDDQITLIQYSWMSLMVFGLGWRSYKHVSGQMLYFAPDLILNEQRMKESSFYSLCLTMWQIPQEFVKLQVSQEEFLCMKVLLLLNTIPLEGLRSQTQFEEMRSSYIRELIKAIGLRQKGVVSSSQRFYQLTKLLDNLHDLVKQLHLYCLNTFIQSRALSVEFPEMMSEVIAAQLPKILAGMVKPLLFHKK
# Sequence of Cytochrome P450 2C19 (Homo sapiens) (P33261 whole entry, looked up): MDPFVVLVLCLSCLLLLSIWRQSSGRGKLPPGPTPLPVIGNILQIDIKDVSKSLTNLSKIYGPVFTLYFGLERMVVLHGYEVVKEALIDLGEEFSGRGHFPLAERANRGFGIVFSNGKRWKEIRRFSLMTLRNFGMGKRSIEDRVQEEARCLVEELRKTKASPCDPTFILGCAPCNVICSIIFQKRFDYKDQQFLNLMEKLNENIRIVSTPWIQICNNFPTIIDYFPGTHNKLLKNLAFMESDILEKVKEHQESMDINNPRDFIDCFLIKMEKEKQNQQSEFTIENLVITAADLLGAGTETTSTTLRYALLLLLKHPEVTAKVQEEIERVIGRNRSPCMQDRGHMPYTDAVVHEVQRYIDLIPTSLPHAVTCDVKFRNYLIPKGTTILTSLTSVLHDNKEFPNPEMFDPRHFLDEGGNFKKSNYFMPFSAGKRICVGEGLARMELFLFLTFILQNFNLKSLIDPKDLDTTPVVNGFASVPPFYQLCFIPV
# Sequence of Nuclear receptor subfamily 1 group I member 2 (Rattus norvegicus) (Q9R1A7 whole entry, looked up): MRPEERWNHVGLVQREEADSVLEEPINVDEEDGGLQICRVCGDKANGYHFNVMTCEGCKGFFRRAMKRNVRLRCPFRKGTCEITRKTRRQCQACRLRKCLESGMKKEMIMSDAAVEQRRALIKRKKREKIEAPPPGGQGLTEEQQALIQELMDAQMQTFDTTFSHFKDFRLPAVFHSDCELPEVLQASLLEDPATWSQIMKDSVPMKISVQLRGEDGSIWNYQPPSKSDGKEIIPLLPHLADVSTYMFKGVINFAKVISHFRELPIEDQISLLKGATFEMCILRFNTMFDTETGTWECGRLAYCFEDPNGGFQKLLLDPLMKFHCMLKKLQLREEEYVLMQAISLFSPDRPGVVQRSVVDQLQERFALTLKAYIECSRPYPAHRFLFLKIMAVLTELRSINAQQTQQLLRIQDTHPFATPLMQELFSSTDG
SMILES,Potency [1],Potency [2],Potency [3],Potency [4],Potency [5],Potency [6],Potency [7],Potency [8],Potency [9],Potency [10],Potency [11],Potency [12],Potency [13],Potency [14],Potency [15],Potency [16],Potency [17],Potency [18],max activation [19] [%],Potency [20]
COc1cc(C=C2CCC/C(=C\c3ccc(O)c(OC)c3)C2=O)ccc1O,6.68 µM (active),inactive,inactive,inactive,inactive,inactive,29.8 µM (active),29.8 µM (active),inactive,29.8 µM (active),inactive,inactive,inactive,24.5 µM (active),15.5 µM (active),–,–,–,–,–
CCCCCCCCCCCCCCNCCO,inactive,inactive,inactive,inactive,–,–,inactive,–,inactive,inactive,–,inactive,3.09 µM (active),–,inactive,inactive,inactive,–,–,–
ClC/C=C\CCl,inactive,inactive,inactive,–,inactive,inactive,inactive,inactive,inactive,inactive,–,–,–,33.1 µM (active),inactive,inactive,–,inactive,–,–
CC(C)c1ccc(O)c(C(C)C)c1,inactive,inactive,inactive,inactive,inactive,inactive,inactive,–,inactive,inactive,inactive,–,inactive,7.1 µM (active),35.6 µM (active),61.1 µM (active),–,inactive,–,–
O=C1OC(OC(=O)c2cccnc2Nc2cccc(C(F)(F)F)c2)c2ccccc21 (centres undefined),inactive,inactive,inactive,inactive,–,–,inactive,inactive,inactive,–,inactive,inactive,inactive,–,6.17 µM (active),inactive,inactive,inactive,–,–
CC(C)(c1cc(Br)c(O)c(Br)c1)c1cc(Br)c(O)c(Br)c1,13.6 µM (active) and 17.2 µM (active),inactive,inactive,inactive,33.8 µM (active),inactive,inactive,60.9 µM (active),–,inactive,54.3 µM (active) and 60.9 µM (active) and 57.9 µM (active),–,inactive,22.4 µM (active) and 35.5 µM (active),31.6 µM (active) and 35.5 µM (active) and 30 µM (active),inactive,–,–,–,–
NC(=O)c1nc(-c2cccc(-c3cc(F)ccc3OCC(F)(F)C(F)(F)F)c2)n[nH]1,34.4 µM (active),inactive,inactive,inactive,inactive,inactive,54.5 µM (active),54.5 µM (active),–,61.1 µM (active),61.1 µM (active),–,79.6 µM (active),28.3 µM (active),28.3 µM (active),inactive,–,–,–,–
CC(=O)Oc1ccc(C2(c3ccc(OC(C)=O)cc3)C(=O)Nc3ccccc32)cc1,inactive,inactive,inactive,inactive,–,–,inactive,inactive,inactive,inactive,–,inactive,inactive,11 µM (active),5.49 µM (active),inactive,inactive,–,–,–
CC(C)(C)c1cc(/C=C2\SC(=N)NC2=O)cc(C(C)(C)C)c1O,61.1 µM (active),inactive,inactive,inactive,inactive,inactive,48.6 µM (active),54.5 µM (active),inactive,–,30.6 µM (active),–,39.9 µM (active),–,1.78 µM (active),inactive,–,–,–,–
Oc1c(Br)cc(Br)c2cccnc12,2.66 µM (active),inactive,inactive,inactive,–,–,–,23.7 µM (active),inactive,inactive,29.8 µM (active),1 µM (active),inactive,inactive,–,inactive,–,inactive,-2.52,–
CO[Si](CCC1CCC2OC2C1)(OC)OC (centres undefined),inactive,inactive,inactive,inactive,inactive,inactive,inactive,inactive,inactive,inactive,–,–,inactive,inactive,inactive,inactive,–,inactive,–,–
O=C(Nc1ccc(Cl)c(Cl)c1)c1cc(Cl)cc(Cl)c1O,4.86 µM (active),19.5 µM (active),6.92 µM (active),–,–,inactive,4.86 µM (active),–,inactive,–,10.9 µM (active),–,–,–,11.2 µM (active),inactive,–,–,–,–
CCCCCCCCCCCCN(CCO)CCO,60.9 µM (active),inactive,–,inactive,inactive,inactive,48.4 µM (active),43.1 µM (active),–,68.3 µM (active),15.3 µM (active),–,11.2 µM (active),25.1 µM (active),63 µM (active),30.5 µM (active),–,–,–,–
CCCCCCC(C)OC(=O)COc1nc(F)c(Cl)c(N)c1Cl (centres undefined),–,inactive,inactive,inactive,inactive,inactive,inactive,inactive,inactive,inactive,inactive,–,–,4.48 µM (active),17.8 µM (active),–,–,inactive,–,inactive
CNCC[C@H](Oc1cccc2ccccc12)c1cccs1,–,inactive,inactive,inactive,inactive,inactive,29.8 µM (active),–,inactive,–,–,–,–,–,–,–,–,21.1 µM (active),–,23.7 µM (active)
CCN(CC)CCNc1ccc(CO)c2sc3ccccc3c(=O)c12,–,inactive,inactive,inactive,inactive,inactive,7.5 µM (active),23.7 µM (active),inactive,13.3 µM (active),inactive,–,3.47 µM (active),inactive,inactive,13.3 µM (active),–,13.3 µM (active),–,15 µM (active)
